Screening results as filed in PubChem.
ELG1 repair inh: ELG1-dependent DNA repair inhibition | HEK293T ELG1-luciferase reporter, luminescence, 16 h; DNA damage induced by 5-fluorouridine | Potency, µM (titrated, usually from 46.1 µM), without a hit: top-dose activity change, negative = inhibition, actives largely listed as inhibitors | actives 2.3% (n = 330,000); note: potency is the fitted concentration of half-maximal effect; nearly all actives have a fitted effect of over 55% in size
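Step one: seed 2,000 cells per well. Step two: pin-transfer compound or DMSO alongside 5-fluorouridine. Step three: incubate 16 hr, 37 °C, 5% CO2. Step four: add ONE-Glo, wait 30 min, read luminescence.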
TDP1 block: inhibitors of human tyrosyl-DNA phosphodiesterase TDP1; actives 0.28% (n = 350,000); Potency, µM (series often up to 130 µM), without a hit: at the highest dose activity change, negative = inhibition, hits mostly inhibitors; AID 485290; recombinant TDP1, AlphaScreen DNA substrate cleavage; note: potency is the fitted concentration of half-maximal effect; nearly all actives have a fitted effect of over 40% in size
Target sequence (Q9NUW8 whole entry, looked up): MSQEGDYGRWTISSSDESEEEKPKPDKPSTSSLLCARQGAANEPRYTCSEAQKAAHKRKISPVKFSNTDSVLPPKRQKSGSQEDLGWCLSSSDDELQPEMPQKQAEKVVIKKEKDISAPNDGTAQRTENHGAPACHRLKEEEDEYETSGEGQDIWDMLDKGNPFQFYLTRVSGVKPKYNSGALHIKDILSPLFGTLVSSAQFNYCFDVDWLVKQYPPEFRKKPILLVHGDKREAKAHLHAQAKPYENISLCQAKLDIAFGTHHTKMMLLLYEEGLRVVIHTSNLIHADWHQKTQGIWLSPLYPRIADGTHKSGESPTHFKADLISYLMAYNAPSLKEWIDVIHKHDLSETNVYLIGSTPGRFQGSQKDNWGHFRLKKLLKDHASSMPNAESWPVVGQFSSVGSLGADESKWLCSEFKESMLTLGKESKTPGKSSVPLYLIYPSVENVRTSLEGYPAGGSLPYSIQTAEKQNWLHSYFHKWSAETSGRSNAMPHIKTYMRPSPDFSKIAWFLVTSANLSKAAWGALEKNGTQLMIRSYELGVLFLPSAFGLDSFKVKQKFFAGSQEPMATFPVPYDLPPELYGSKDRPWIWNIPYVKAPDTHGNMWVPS
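Here, a 5' biotin and 3' phosphotyrosine-FITC DNA oligonucleotide reports Tdp1 activity: intact substrate bridges AlphaScreen beads, while cleavage leaves a 3' phosphate and drops signal. All incubations at room temperature.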
Giardia kill: kills Giardia lamblia; actives 0.15% (n = 340,000); activity change, % at 7.66 µM, hits read low; AID 540267; Giardia lamblia trophozoite viability; in the data active = activity change below about -80%; inconclusive = between about -30% and that limit;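 note: parasites exposed to compound for two days anaerobically before the ATP read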
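Killing of trophozoites was scored by loss of ATP luminescence after a 48 hrs anaerobic exposure to compounds at 37 deg C, using 100 cells per well.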
IL-1B inflam inh: inhibitors of inflammasome signaling (IL-1 beta secretion); THP-1 LPS/ATP IL-1B secretion, AlphaLISA, 16 h; hits give low values; activity change, % at 57.5 µM; actives 4.7% (n = 360,000); AID 743279; in the data active = activity change below about -50%; inconclusive = mostly about -30% to -49%
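THP-1 cells pretreated 1 hr with compounds (up to 57.5 uM final), then stimulated with LPS (250 ng/mL final) plus ATP (1.25 mM final); secreted IL-1B measured by AlphaLISA after 16 hr, decreased signal indicating inhibition.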
TDP1 cell noCPT: qHTS for Inhibitors of human tyrosyl-DNA phosphodiesterase 1 (TDP1): qHTS in cells in absence of CPT; DT40 Tdp1-/- hTDP1 cells, no CPT, ATP luminescence, 48 h; actives 15% (n = 420,000); Potency, µM (top dose mostly 46.2 µM), for inactives: top-dose activity change, negative = growth inhibition, usual class: inhibitors; note: potency is the fitted concentration of half-maximal effect; nearly all actives have a fitted effect of over 55% in size
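DT40 Tdp1-/-;hTDP1 cells, no CPT (DMSO vehicle only), 400 cells/well; compounds pin-transferred; ≥48 hr, 37 °C; CellTiter-Glo 30 min RT dark, luminescence read.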
TDP1 cell CPT: growth inhibition of DT40 Tdp1-/-;hTDP1 cells with camptothecin (screen for TDP1 inhibitors); actives 12% (n = 420,000); chicken DT40 Tdp1-/-;hTDP1 cells + 20 nM CPT, ATP luminescence, 48 h; AID 686979; Potency, µM (top dose mostly 46.2 µM), for the others: at the top dose activity change, negative = growth inhibition, most hits filed as inhibitors; note: potency is the fitted concentration of half-maximal effect; nearly all actives have a fitted effect of over 55% in size
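Chicken DT40 Tdp1-/- cells stably complemented with human TDP1 were seeded at 400 cells/well in medium containing 20 nM camptothecin, exposed to pin-transferred compounds, and grown at 37 °C for at least 48 hr. Viability was read as ATP luminescence.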
Starred values were filed as active, the others as inactive; ? = inconclusive; . = no result shown. Sampled rows, rich in hits. Any-hit rate of the full collection: about 19%. Unless noted, calls come from the whole dose curve; as a rule, active = well fitted curve in the direction sought with a large enough effect; inconclusive = small, poorly fitted or top-dose-only effect, or another doubt; inactive = no such curve, though single readings can be large; an effect the other way counts as inactive or inconclusive. % is set by controls: 0 for no effect and ±100 for the full control effect.

SMILES | ELG1 repair inh | TDP1 block | Giardia kill | IL-1B inflam inh | TDP1 cell noCPT | TDP1 cell CPT
CC(C)(C)C(=O)Nc1ccnc(-c2cccnc2)n1 | -6.9% | -2.9% | . | . | . | .
CCCCCc1c(-c2cccc(OC)c2)ncn1CCc1ccccc1OC | . | . | . | -85.5* | 7.31µM* | 8.2µM*
CC(C)C(=O)Nc1c(C(=O)N2CCN(c3ncccn3)CC2)oc2ccccc12 | -6.4% | 4.8% | -24.0 | -10.6 | -10.8% | -22.8%
Cc1c(-c2ccc(Cl)cc2)c(=O)oc2c(CN3CCOCC3)c(O)ccc12 | . | -8.1% | . | . | 20.6µM* | ?
O=C(O)C1(c2ccccc2)CCN(S(=O)(=O)c2ccc(F)c(F)c2)CC1 | 0.5% | 7.8% | 9.0 | 8.8 | 0.1% | -14.7%
O=C(Nn1cnc2ccccc2c1=O)c1ccc(Cl)c([N+](=O)[O-])c1 | -2.4% | . | 3.3 | ? | -15.9% | 2.8%
Cn1c(=O)c2c(nc(CN3CCN(c4ccccc4)CC3)n2CCCc2ccccc2)n(C)c1=O | . | . | 11.7 | 10.5 | 14.6µM* | 20.6µM*
CCOc1cc(C(=S)N2CCCCC2)ccc1OS(=O)(=O)c1ccc(Br)cc1 | -2.1% | 5.9% | 5.8 | -15.5 | 18.4µM* | 20.6µM*
CCOC(=O)c1sc2nc(SCC(=O)N(CC)CC)n(CCCN3CCCC3=O)c(=O)c2c1C | ? | 4.9% | 1.0 | ? | -11.8% | 18.4µM*
Cc1ccc(C)c(CN2C(=O)c3ccccc3S(=O)(=O)c3ccc(C(=O)N4CCCC4)cc32)c1 | . | 3.5% | . | . | ? | ?
CC(C)c1ccc(/C=N/NC(=O)c2nnn(-c3nonc3N)c2CSC2=NCCS2)cc1 | ? | 5.6% | -0.3 | -86.9* | 20.6µM* | ?
COc1cc(-c2nc3c(c(C)nn3-c3ccccc3)c3cc(OC)c(OC)cc23)ccc1O | 18.4µM* | -3.1% | 22.1 | ? | 20.6µM* | ?
Cc1ccc(NC(=O)c2ccccc2NS(=O)(=O)c2ccc(Cl)s2)cc1 | ? | 5.6% | 16.2 | -3.7 | 14.6µM* | 23.1µM*
CC1Cc2ccccc2N1C(=O)CSc1ncc(-c2ccc(F)cc2)n1C (centres undefined) | ? | 0.0% | -27.4 | -77.3* | ? | ?
CC(=O)N1CCN(c2ccc([N+](=O)[O-])cc2)CC1 | -5.1% | -2.8% | -6.9 | 16.2 | -21.2% | 8.8%
COCc1[nH]nc2c1C(c1ccc(F)cc1F)C(C#N)=C(N)O2 (centres undefined) | 11.7% | -2.1% | 0.2 | ? | -21.8% | 4.8%
NC(c1csc(Nc2nncc3ccccc23)n1)C1CCCCC1 (centres undefined) | . | . | . | -78.5* | 5.8µM* | 5.8µM*
COc1cccc(/C=N/Nc2ccnc(=O)[nH]2)c1O | -10.9% | . | -11.4 | 127.4 | 0.0651µM* | 0.0231µM*
Cc1ccc(Nc2nc3nonc3[nH]c2=O)cc1C | ? | -1.0% | -22.9 | 7.3 | ? | ?
Cc1ccsc1CN(C)C(=O)c1ccc(Oc2ccccc2)cc1 | ? | -18.5% | -9.1 | -2.8 | -29.7% | -15.6%
Cc1ccc(-n2nc(CO)c(C(=O)NCc3cccnc3)n2)cc1 | . | -2.3% | . | . | -14.7% | ?
C=CCC(C)(O)c1cccc(Br)c1 (centres undefined) | . | 5.6% | . | . | . | .
CCCN1CCC(=O)N(CCC#N)CC1 | . | . | . | . | -4.0% | -20.3%
CCCn1cc(S(=O)(=O)c2ccc(OC)cc2)c(=O)c2cc(F)c(N3CCCC(C)C3)cc21 (centres undefined) | . | -1.2% | . | . | 18.4µM* | ?
Cc1ccc(-n2c(SCC(=O)Nc3c(C)cccc3C)nc(O)c(C)c2=O)cc1 | . | 0.0% | . | . | -6.7% | 1.5%
